# Source: PubChem BioAssay (NCATS)
# Inconclusive results are not listed. Where a call stands in place of a potency, no number is given. Unmarked numbers belong to inactive results. Active and inactive are the calls of the source. The call rests on the fitted dose curve; in most records, active means well fitted curve in the direction sought with a large enough effect; inconclusive means small, poorly fitted or top-dose-only effect, or another doubt; inactive means no such curve, though single readings can be large; an effect the other way counts as inactive or inconclusive.
# How the values were obtained:
# [1] = biological target: ATP-dependent 6-phosphofructokinase (Trypanosoma brucei brucei) (UniProt O15648); assay: qHTS Assay to Find Inhibitors of T. brucei phosphofructokinase: hit validation (AID 492961);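 further: luminescence reports ADP formed as PFK phosphorylates fructose-6-phosphate with ATP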
# Outline: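 Percent activity derived from corrected luminescence, normalized between 0x and 1x enzyme controls, then fitted to concentration-response curves. Conditions: 1.25 nM PFK, 0.1 mM ATP, 0.5 mM F6P, 45 min RT.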
# [2] = biological target: Ubiquitin carboxyl-terminal hydrolase 1 (Homo sapiens) (UniProt O94782); assay: Inhibitors of USP1/UAF1: Pilot qHTS (AID 504865);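 further: rhodamine fluorescence freed from ubiquitin-rhodamine substrate followed over time; top concentration of the series differs between compounds; nearly all actives have a fitted effect of over 35% in size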
# Outline: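 USP1/UAF1 complex (1nM) preincubated with compound 15 min at room temperature, then Ub-Rho substrate (150nM final) added. Fluorescence read kinetically at 480/540 nm, 6 reads every 60 seconds. Buffer: 50mM HEPES pH 7.8, 0.5mM EDTA, 0.1 mg/ml BSA, 1mM TCEP, 0.01% Tween-20.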
# [3] = biological target: Luciferin 4-monooxygenase (Photinus pyralis) (UniProt P08659); assay: Biochemical firefly luciferase enzyme assay for NPC (AID 624030);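 further: purified P. pyralis luciferase at 10 nM with luciferin and ATP substrate; nearly all actives have a fitted effect of over 70% in size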
# Outline: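 Counter-screen for direct inhibition of the luciferase enzyme by approved-drug library compounds, run at 10 nM enzyme in 50 mM Tris acetate (final). Luminescence was read within 5 min of enzyme-buffer addition and normalized to PTC124 versus DMSO (0%).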
# [4] = S16 Schwann cell PMP22 intronic element firefly luciferase assay (AID 624032); further: nearly all actives have a fitted effect of over 30% in size
# Outline: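 Rat S16 Schwann cells stably carrying a PMP22 intronic element-driven Fluc reporter were seeded overnight, then exposed to compounds for 24 h at 37 °C. Luminescence was normalized to PTC124 (positive control) and DMSO (0% activity).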
# [5] = NCATS anti-infectives library activity on HEK293 viability as a counter-qHTS vs the C. elegans viability qHTS (AID 1745854)
# Outline: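 Cytotoxicity counter-screen to a worm viability qHTS: CellTiter-Glo luminescence read 10 min after reagent addition. Compounds (final up to 41.7 uM, a 1:5 dilution series) incubated 24 hr at 37C with 1,500 HEK293 cells per well; digitonin control.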
# [6] = biological target: Glutathione peroxidase 1 (Homo sapiens) (UniProt P07203); assay: Primary qHTS Assay for Inhibitors of Recombinant Selenoprotein Glutathione Peroxidase 1 (GPX1) (AID 1845191); further: nearly all actives have a fitted effect of over 65% in size
# Outline: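 GPX1 10 nM, GR 100 nM, GSH 1 mM, NADPH 0.5 mM, CHP 0.5 mM (final). 30-min cpd preincubation, RT. Ex340/Em450 read t=0, t=15 min.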
# [7] = qHTS profiling for inhibitors of Plasmodium falciparum proliferation (AID 504749); further: nearly all actives have a fitted effect of over 60% in size; further: potency means the concentration at half of the fitted maximal effect; details: P. falciparum in erythrocytes, SYBR Green DNA, 72 h, at 28.7 µM (top of the series)
# Outline: (§1)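 Quantitative HTS: compounds pinned into medium, infected erythrocytes added (0.3% parasitemia, 2.5% hematocrit), 72 h culture at 37 C under 5% CO2. Saponin/Triton lysis with SYBR Green I, overnight RT, then fluorescence read.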
# [8] = system: 3D7; assay: as above; details: P. falciparum in erythrocytes, SYBR Green DNA, 72 h; series mostly up to 28.7 µM
# Outline: as §1
# [9] = system: 7G8; assay: as above; details: P. falciparum in erythrocytes, SYBR Green DNA, 72 h; series mostly up to 28.7 µM
# Outline: as §1
# [10] = system: AA1029; assay: as above; details: P. falciparum in erythrocytes, SYBR Green DNA, 72 h; series mostly up to 28.7 µM
# Outline: as §1
# [11] = system: AS120; assay: as above; details: P. falciparum in erythrocytes, SYBR Green DNA, 72 h; series mostly up to 28.7 µM
# Outline: as §1
# [12] = system: ATS189; assay: as above; details: P. falciparum in erythrocytes, SYBR Green DNA, 72 h; series mostly up to 28.7 µM
# Outline: as §1
# [13] = system: ATS95; assay: as above; details: P. falciparum in erythrocytes, SYBR Green DNA, 72 h; series mostly up to 28.7 µM
# Outline: as §1
# [14] = system: C2A; assay: as above; details: P. falciparum in erythrocytes, SYBR Green DNA, 72 h; series mostly up to 28.7 µM
# Outline: as §1
# [15] = system: CP185; assay: as above; details: P. falciparum in erythrocytes, SYBR Green DNA, 72 h; series mostly up to 28.7 µM
# Outline: as §1
# [16] = system: CP191; assay: as above; details: P. falciparum in erythrocytes, SYBR Green DNA, 72 h; series mostly up to 28.7 µM
# Outline: as §1
# [17] = system: CP192; assay: as above; details: P. falciparum in erythrocytes, SYBR Green DNA, 72 h; series mostly up to 28.7 µM
# Outline: as §1
# [18] = system: CP194; assay: as above; details: P. falciparum in erythrocytes, SYBR Green DNA, 72 h; series mostly up to 28.7 µM
# Outline: as §1
# [19] = system: CP201; assay: as above; details: P. falciparum in erythrocytes, SYBR Green DNA, 72 h; series mostly up to 28.7 µM
# Outline: as §1
# [20] = system: CP215; assay: as above; details: P. falciparum in erythrocytes, SYBR Green DNA, 72 h; series mostly up to 28.7 µM
# Outline: as §1
# [21] = system: CP217; assay: as above; details: P. falciparum in erythrocytes, SYBR Green DNA, 72 h; series mostly up to 28.7 µM
# Outline: as §1
# [22] = system: CP237; assay: as above; details: P. falciparum in erythrocytes, SYBR Green DNA, 72 h; series mostly up to 28.7 µM
# Outline: as §1
# [23] = system: CP238; assay: as above; details: P. falciparum in erythrocytes, SYBR Green DNA, 72 h; series mostly up to 28.7 µM
# Outline: as §1
# [24] = system: CP247; assay: as above; details: P. falciparum in erythrocytes, SYBR Green DNA, 72 h; series mostly up to 28.7 µM
# Outline: as §1
# [25] = system: CP250; assay: as above; details: P. falciparum in erythrocytes, SYBR Green DNA, 72 h; series mostly up to 28.7 µM
# Outline: as §1
# [26] = system: CP252; assay: as above; details: P. falciparum in erythrocytes, SYBR Green DNA, 72 h; series mostly up to 28.7 µM
# Outline: as §1
# [27] = system: CP256; assay: as above; details: P. falciparum in erythrocytes, SYBR Green DNA, 72 h; series mostly up to 28.7 µM
# Outline: as §1
# [28] = system: CP260; assay: as above; details: P. falciparum in erythrocytes, SYBR Green DNA, 72 h; series mostly up to 28.7 µM
# Outline: as §1
# [29] = system: CP262; assay: as above; details: P. falciparum in erythrocytes, SYBR Green DNA, 72 h; series mostly up to 28.7 µM
# Outline: as §1
# [30] = system: CP265; assay: as above; details: P. falciparum in erythrocytes, SYBR Green DNA, 72 h; series mostly up to 28.7 µM
# Outline: as §1
# [31] = system: CP266; assay: as above; details: P. falciparum in erythrocytes, SYBR Green DNA, 72 h; series mostly up to 28.7 µM
# Outline: as §1
# [32] = system: CP269; assay: as above; details: P. falciparum in erythrocytes, SYBR Green DNA, 72 h; series mostly up to 28.7 µM
# Outline: as §1
# [33] = system: CP297; assay: as above; details: P. falciparum in erythrocytes, SYBR Green DNA, 72 h; series mostly up to 28.7 µM
# Outline: as §1
# [34] = system: CP315; assay: as above; details: P. falciparum in erythrocytes, SYBR Green DNA, 72 h; series mostly up to 28.7 µM
# Outline: as §1
# [35] = system: CP329; assay: as above; details: P. falciparum in erythrocytes, SYBR Green DNA, 72 h; series mostly up to 28.7 µM
# Outline: as §1
# [36] = system: DFO2036; assay: as above; details: P. falciparum in erythrocytes, SYBR Green DNA, 72 h; series mostly up to 28.7 µM
# Outline: as §1
# [37] = system: DIV17; assay: as above; details: P. falciparum in erythrocytes, SYBR Green DNA, 72 h; series mostly up to 28.7 µM
# Outline: as §1
# [38] = system: Dd2; assay: as above; details: P. falciparum in erythrocytes, SYBR Green DNA, 72 h; series mostly up to 28.7 µM
# Outline: as §1
# [39] = system: ECU; assay: as above; details: P. falciparum in erythrocytes, SYBR Green DNA, 72 h; series mostly up to 28.7 µM
# Outline: as §1
# [40] = system: FAB9; assay: as above; details: P. falciparum in erythrocytes, SYBR Green DNA, 72 h; series mostly up to 28.7 µM
# Outline: as §1
# [41] = system: GB4; assay: as above; details: P. falciparum in erythrocytes, SYBR Green DNA, 72 h; series mostly up to 28.7 µM
# Outline: as §1
# [42] = system: HB3; assay: as above; details: P. falciparum in erythrocytes, SYBR Green DNA, 72 h; series mostly up to 28.7 µM
# Outline: as §1
# [43] = system: JCK; assay: as above; details: P. falciparum in erythrocytes, SYBR Green DNA, 72 h; series mostly up to 28.7 µM
# Outline: as §1
# [44] = system: N140; assay: as above; details: P. falciparum in erythrocytes, SYBR Green DNA, 72 h; series mostly up to 28.7 µM
# Outline: as §1
# [45] = system: PAD; assay: as above; details: P. falciparum in erythrocytes, SYBR Green DNA, 72 h; series mostly up to 28.7 µM
# Outline: as §1
# [46] = system: PC15; assay: as above; details: P. falciparum in erythrocytes, SYBR Green DNA, 72 h; series mostly up to 28.7 µM
# Outline: as §1
# [47] = system: PC26; assay: as above; details: P. falciparum in erythrocytes, SYBR Green DNA, 72 h; series mostly up to 28.7 µM
# Outline: as §1
# [48] = system: PC49; assay: as above; details: P. falciparum in erythrocytes, SYBR Green DNA, 72 h; series mostly up to 28.7 µM
# Outline: as §1
# [49] = system: SC27B; assay: as above; details: P. falciparum in erythrocytes, SYBR Green DNA, 72 h; series mostly up to 28.7 µM
# Outline: as §1
# [50] = system: TAB109; assay: as above; details: P. falciparum in erythrocytes, SYBR Green DNA, 72 h; series mostly up to 28.7 µM
# Outline: as §1
# [51] = system: TAB113; assay: as above; details: P. falciparum in erythrocytes, SYBR Green DNA, 72 h; series mostly up to 28.7 µM
# Outline: as §1
# [52] = system: TAB165; assay: as above; details: P. falciparum in erythrocytes, SYBR Green DNA, 72 h; series mostly up to 28.7 µM
# Outline: as §1
# Sequence of Ubiquitin carboxyl-terminal hydrolase 1 (Homo sapiens) (O94782 whole entry, looked up): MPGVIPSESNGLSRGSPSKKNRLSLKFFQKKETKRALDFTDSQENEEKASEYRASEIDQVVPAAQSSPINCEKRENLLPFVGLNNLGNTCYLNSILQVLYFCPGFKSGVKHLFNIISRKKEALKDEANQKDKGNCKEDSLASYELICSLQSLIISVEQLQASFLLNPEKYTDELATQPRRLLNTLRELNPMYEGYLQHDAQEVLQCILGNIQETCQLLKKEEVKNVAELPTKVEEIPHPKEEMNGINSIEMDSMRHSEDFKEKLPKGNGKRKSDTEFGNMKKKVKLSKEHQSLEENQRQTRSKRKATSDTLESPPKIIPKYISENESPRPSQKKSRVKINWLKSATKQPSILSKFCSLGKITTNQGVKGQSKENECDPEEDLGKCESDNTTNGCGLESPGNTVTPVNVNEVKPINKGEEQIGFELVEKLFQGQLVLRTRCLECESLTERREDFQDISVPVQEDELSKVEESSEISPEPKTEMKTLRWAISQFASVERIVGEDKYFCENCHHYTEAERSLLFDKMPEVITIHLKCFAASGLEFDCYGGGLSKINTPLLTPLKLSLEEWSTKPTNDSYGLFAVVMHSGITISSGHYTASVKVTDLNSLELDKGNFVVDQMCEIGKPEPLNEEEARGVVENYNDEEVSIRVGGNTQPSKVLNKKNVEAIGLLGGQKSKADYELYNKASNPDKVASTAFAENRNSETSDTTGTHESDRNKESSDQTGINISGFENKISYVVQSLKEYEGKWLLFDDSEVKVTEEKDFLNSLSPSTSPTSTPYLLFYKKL
# Sequence of Luciferin 4-monooxygenase (Photinus pyralis) (P08659 whole entry, looked up): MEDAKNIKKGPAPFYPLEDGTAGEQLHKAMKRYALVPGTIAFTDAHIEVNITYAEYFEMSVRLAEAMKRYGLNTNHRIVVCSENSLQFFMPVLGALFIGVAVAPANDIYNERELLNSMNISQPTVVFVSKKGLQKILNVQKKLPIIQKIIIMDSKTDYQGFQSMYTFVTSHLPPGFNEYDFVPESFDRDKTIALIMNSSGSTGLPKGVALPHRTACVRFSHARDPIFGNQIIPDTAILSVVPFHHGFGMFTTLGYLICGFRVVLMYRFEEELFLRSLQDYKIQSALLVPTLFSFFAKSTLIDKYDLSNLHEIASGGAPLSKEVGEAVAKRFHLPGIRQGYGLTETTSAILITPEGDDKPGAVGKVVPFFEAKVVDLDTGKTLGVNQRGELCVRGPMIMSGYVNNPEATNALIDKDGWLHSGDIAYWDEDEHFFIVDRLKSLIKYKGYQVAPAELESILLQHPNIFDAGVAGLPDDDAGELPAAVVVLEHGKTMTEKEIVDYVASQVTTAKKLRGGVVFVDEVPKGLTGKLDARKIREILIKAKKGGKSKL
# Sequence of ATP-dependent 6-phosphofructokinase (Trypanosoma brucei brucei) (O15648 whole entry, looked up): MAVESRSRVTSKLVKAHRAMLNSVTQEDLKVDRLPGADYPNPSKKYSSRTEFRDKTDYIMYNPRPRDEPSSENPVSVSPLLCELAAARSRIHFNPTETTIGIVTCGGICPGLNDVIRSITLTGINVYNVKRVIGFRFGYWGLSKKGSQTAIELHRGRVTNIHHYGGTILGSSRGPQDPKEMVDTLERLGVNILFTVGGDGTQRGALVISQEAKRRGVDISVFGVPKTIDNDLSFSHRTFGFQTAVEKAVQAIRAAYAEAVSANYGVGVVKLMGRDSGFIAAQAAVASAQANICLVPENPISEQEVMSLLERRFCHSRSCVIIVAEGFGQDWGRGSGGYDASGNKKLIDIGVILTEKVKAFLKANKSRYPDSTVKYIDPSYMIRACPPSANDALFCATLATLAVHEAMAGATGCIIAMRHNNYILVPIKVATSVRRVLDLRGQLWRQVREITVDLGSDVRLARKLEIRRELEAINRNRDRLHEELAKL
# Sequence of Glutathione peroxidase 1 (Homo sapiens) (P07203 whole entry, looked up): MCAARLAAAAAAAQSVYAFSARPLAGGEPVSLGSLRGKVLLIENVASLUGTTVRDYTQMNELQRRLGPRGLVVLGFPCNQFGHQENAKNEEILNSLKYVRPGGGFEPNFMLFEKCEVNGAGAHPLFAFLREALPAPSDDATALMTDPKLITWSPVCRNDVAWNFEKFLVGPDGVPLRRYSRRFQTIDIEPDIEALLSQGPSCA
smiles,measurement,setting,value
CC(C)CN(C[C@@H](O)[C@H](Cc1ccccc1)NC(=O)O[C@H]1CCOC1)S(=O)(=O)c1ccc(N)cc1,outcome,[1],inactive
same,Potency,[2],inactive
same,Potency,[3],inactive
same,Potency,[4],inactive
same,Potency,[5],inactive
same,Potency,[6],inactive
same,"activity, negative = inhibition",[7]; parasite line A,-4.85%
same,"activity, negative = inhibition",[7]; parasite line B,-24.9%
same,Potency,[8],inactive
same,Potency,[9],10 µM (active)
same,Potency,[10],inactive
same,Potency,[11],inactive
same,Potency,[12],inactive
same,Potency,[13],inactive
same,Potency,[14],inactive
same,Potency,[15],inactive
same,Potency,[16],inactive
same,Potency,[17],inactive
same,Potency,[18],inactive
same,Potency,[19],inactive
same,Potency,[20],inactive
same,Potency,[21],inactive
same,Potency,[22],inactive
same,Potency,[23],inactive
same,Potency,[24],inactive
same,Potency,[25],inactive
same,Potency,[26],inactive
same,Potency,[27],inactive
same,Potency,[28],inactive
same,Potency,[29],inactive
same,Potency,[30],inactive
same,Potency,[31],inactive
same,Potency,[32],inactive
same,Potency,[33],inactive
same,Potency,[34],inactive
same,Potency,[35],inactive
same,Potency,[36],inactive
same,Potency,[37],inactive
same,Potency,[38],inactive
same,Potency,[39],inactive
same,Potency,[40],inactive
same,Potency,[41],inactive
same,Potency,[42],inactive
same,Potency,[43],inactive
same,Potency,[44],inactive
same,Potency,[45],inactive
same,Potency,[46],inactive
same,Potency,[47],inactive
same,Potency,[48],inactive
same,Potency,[49],inactive
same,Potency,[50],inactive
same,Potency,[51],inactive
same,Potency,[52],inactive
